Assay outcomes as filed in PubChem BioAssay.
Abeta rescue: A-beta toxicity reversal in yeast; yeast expressing A-beta42, growth rescue, OD600, 48 h; response scale: 0% DMSO, 100% iron-clioquinol control; Potency, µM (doses to about 46.1 µM), actives largely listed as activators; actives 0.063% (n = 410,000); further: nearly all actives have a fitted effect of over 55% in size
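Yeast A-beta toxicity model in growth medium with pinned compounds, 48 h at 30 C; growth read as absorbance at 600 nm. Normalized to FeCl3/clioquinol equimolar mix (positive) and DMSO (negative).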
aSyn rescue: rescues yeast growth from alpha-synuclein toxicity; Yeast expressing alpha-synuclein, growth rescue, BacTiter-Glo, 24 h; Potency, µM (doses to about 46.1 µM), for the others: at the top dose growth rescue (activation), actives largely listed as activators; actives 0.14% (n = 370,000); AID 652106; further: % of control where 0% means no effect; nearly all actives have a fitted effect of over 65% in size
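Rescue of yeast growth: cells expressing toxic alpha-synuclein, induced in galactose at OD600 0.02, incubated with compound 24 h at 30 C. ATP luminescence quantified growth; inhibitors of toxicity appear as activators.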
FUS yeast rescue: suppressors of FUS proteinopathy in yeast; actives 0.24% (n = 390,000); AID 1347120; S. cerevisiae FUS-expressing, growth rescue, OD600, 24 h; Potency, µM (top dose mostly 76.6 µM), usual class: activators;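 further: plate controls were DMSO vehicle for no effect and reference control for full effect; nearly all actives have a fitted effect of over 55% in size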
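Galactose (2%) drives FUS expression in yeast precultured in raffinose; seeding density OD 0.005. Test compounds incubated 24hr at 30C and 99% humidity before absorbance at 600 nm was measured.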
TDP43 rescue: inhibitors of TDP-43 toxicity in yeast; TDP-43 expressing yeast growth rescue, BacTiter-Glo, 24 h; Potency, µM (doses to about 46.1 µM), inactives show at the top dose growth rescue (activation), hits mostly activators; actives 1.8% (n = 410,000); further: % of control where 0% means no effect; nearly all actives have a fitted effect of over 50% in size
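Cell-based yeast growth screen: TDP-43 expression induced in galactose, inoculum OD600=0.02 after raffinose pregrowth to mid-log. Read-out BacTiter-Glo luminescence at 24 hr, 30 deg C; inhibition of toxicity seen as signal increase.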
An asterisk follows results filed as active; i = inactive; u = inconclusive; x = no result given; [ ] = dose if it differs, or a comment. A selection: hits, their analogues and other compounds. The true share with any hit is near 2.1%. The call rests on the fitted dose curve; in most records, active means well fitted curve in the direction sought with a large enough effect; inconclusive means small, poorly fitted or top-dose-only effect, or another doubt; inactive means no such curve, though single readings can be large; an effect the other way counts as inactive or inconclusive. Potency means the concentration at half of the fitted maximal effect.

SMILES | Abeta rescue | aSyn rescue | FUS yeast rescue | TDP43 rescue
O=C(C1CCCN(S(=O)(=O)c2cc(Cl)ccc2Cl)C1)N1CCCC1 (configuration not stated) | i | 5% | x | u
CCN1C(=O)[C@@H]2[C@@H](c3ccc(SC4CCCCC4)c(OC)c3)N3CCCC[C@@]3(C(=O)OC)[C@@H]2C1=O | i | -1% | 5µM* | -22%
CCc1ccc(Nc2cc(C)nc3ncnn23)cc1 | u | 0% | i | u
CCOC(=O)c1c(N)sc2c(O)c(Br)ccc12 | i | -21% | i | 11µM*
O=C(Cc1ccc(F)cc1)OCN1C(=O)c2ccccc2C1=O | i | 12% | i | u
O=C(Nc1ccc(F)c(Cl)c1)c1cc(C2CCCCN2C(=O)c2cccs2)on1 (configuration not stated) | i | 11% | u | -2%
Cc1cccc(N2CCN(C(=O)c3cc4ccc5cccnc5c4[nH]3)CC2C)c1 (configuration not stated) | i | x | u | 8.9µM*
COc1ccccc1-c1cc(C(=O)N2CCN(c3ccccc3)CC2)no1 | i | 11% | u | 18µM*
COc1ccc(NC(=O)c2csc3c2CCCC3)cc1 | i | 0% | i | -8%
COCCCNC(=S)N1CCN(c2nc(-c3ccccc3)cs2)CC1 | u | -5% | i | 35µM*
NC(=O)/C=C/C(=O)Nc1ccc(Cl)cc1 | i | 15% | i | 20µM*
O=C(COc1ccc(-c2nnco2)cc1)NC1CCCc2ccccc21 (configuration not stated) | i | 1% | i | 20µM*
COC(=O)[C@]12C[C@H](CC(=O)N3CCOCC3)C(=O)N(Cc3cccc4ccccc34)C1=C[C@H](C(C)(C)C)O[C@@H]2C | x | x | 22µM* | x
CCOC(=O)c1ccc(Oc2nc(NC(C)(C)C)nc(N(C)C)n2)cc1 | i | -15% | i | 22µM*
C#CCOc1c(Br)cc(/C=C2/C(=O)ON=C2C)cc1OCC | u | 3% | i | 16µM*
CC(=O)[C@H]1CC[C@H]2[C@@H]3CC=C4C[C@@H](O)CC[C@]4(C)[C@H]3CC[C@]12C | i | 12% | i | -4%
CCOC(=O)CSc1nc2sc(C)c(C)c2c(=O)n1N | i | 1% | x | -1%
Cc1ccn2cc(CCNS(=O)(=O)c3ccc([N+](=O)[O-])cc3)nc2c1 | i | 7% | i | -7%
CCOc1ccccc1C(=O)Nc1cccc2ccc(C)nc12 | i | x | i | 20µM*
CC(=O)Nc1nc(-c2ccc(Cl)cc2)ns1 | i | -18% | x | 13µM*
O=C(CCc1ccccc1)N[C@H]1C(=O)CCC[C@]12C(=O)N(Cc1ccccc1)c1ccccc12 | x | x | i | x
O=C(O)CCSc1ccc2ccccc2n1 | i | 1% | i | 18µM*
O=C(NOC(=O)c1ccccc1F)c1ccc(OC(F)F)cc1 | i | -4% | i | -15%[0.397 µM]
COc1ccc(CCNC(=O)C2CCN(S(=O)(=O)c3ccc(C)cc3)CC2)cc1OC | i | -5% | i | -14%
COc1cccc(C2=C(C(C)=O)Sc3nncn3N2C(C)=O)c1 | i | x | i | 35µM*
SMILES | Abeta rescue | aSyn rescue | FUS yeast rescue | TDP43 rescue
COc1ccccc1OCC(=O)N/N=C/C=C/c1ccc([N+](=O)[O-])o1 | i | u | x | 13µM*
CCCCOc1ccc(C(=O)NCCc2ccccc2)cc1 | i | -1% | i | 15%
O/N=C/Cc1[nH]c2ccccc2c1-c1ccccc1 | i | -6% | i | 16µM*
CSc1ccc(CN(C)CC(=O)Nc2ccc(NC(C)=O)cc2)cc1 | i | 2% | i | -4%
Cc1ccccc1C(=O)Oc1ccc2ccc(O)cc2c1 | i | -9% | i | 18µM*
COc1ccccc1Nc1nc(N)nc(CSC(=S)N2CC(C)CC(C)C2)n1 (configuration not stated) | i | 0% | i | 25µM*
COC(=O)c1cc(NC(=O)Cn2nc(-c3ccccc3)c3c(c2=O)CCCC3)cc(C(=O)OC)c1 | i | x | i | 19%
Clc1cccc(-n2ncc3c(NC4CCCCC4)ncnc32)c1 | i | x | i | 16µM*
CCOC(=O)[C@@H]1[C@H]2COc3cc(OC)ccc3[C@@H]2N2C(=O)N(c3ccc(Cl)cc3)C(=O)[C@]12C | i | -4% | 28µM* | 7%
COC(=O)c1ccc(COc2ccc(C(=O)c3ccccc3)cc2)o1 | i | -5% | i | 11µM*
Cc1ccc(OCC(=O)Nc2ccc(Cl)c(-c3nc4ncccc4o3)c2)cc1C | i | u | i | 18µM*
S=c1[nH]nc(-c2cnccn2)n1-c1ccccc1 | i | 3% | i | 7%
COc1ccc(N(CC(=O)Nc2ccc(Cl)cc2C)S(=O)(=O)c2ccccc2)c(OC)c1 | i | x | u | 8%
CCOCCc1nnc(NC(=O)C(=O)c2cc(C)n(-c3cccc(C)c3)c2C)s1 | i | x | u | 35µM*
Cc1cc(C)nc(NC(=O)c2c(-c3c(Cl)cccc3Cl)noc2C)n1 | i | 3% | i | 2%
COc1ccc(Cl)cc1C(=O)NCCS(=O)(=O)N1CCN(c2ccccc2OC)CC1 | i | x | u | 11µM*
CC(=O)c1ccc(NC(=O)C(C)OC(=O)C(C)Oc2cccc(C)c2)cc1 (configuration not stated) | i | 1% | x | 5%
COCc1cc(Sc2ccc(Cl)cc2)nc(C)n1 | i | -6% | i | 11µM*
Cc1onc(-c2ccccc2)c1C(=O)Oc1cccnc1 | i | x | i | u
Cc1ccc2[nH]c(C(=O)N3CCCC(Nc4ccc(F)cc4)C3)cc2c1 (configuration not stated) | i | 24% | u | 22µM*
O=C(CSc1nnc(CNC(=O)c2cccs2)o1)NCc1ccc(F)cc1 | i | 2% | i | 15%
Cc1c(C(=O)OC(C)C(=O)N(C)Cc2ccccc2)oc2ccccc12 (configuration not stated) | i | 1% | i | 35µM*
CN1CCN(C(=O)/C=C/c2ccc([N+](=O)[O-])o2)CC1 | i | 0% | i | 11%
CC(C)Oc1ccc(C2CC(=O)N(c3cccc(Br)c3)C2=O)cc1 (configuration not stated) | i | 9% | i | 20µM*
Cc1ccc(C)c(-c2csc(N)c2C(=O)OC(C)C)c1 | i | -11% | i | u
CCOc1ccc(S(=O)(=O)Nc2cc(Cl)ccc2OC)c2cccnc12 | i | x | i | -3%
Cc1cc(Nc2ccc(Br)cc2)nc(C)n1 | i | x | i | 18%
CCOC(=O)Cn1c(=NC(=O)CSC(C)=O)sc2ccccc21 | u | 3% | i | u
